Compound activity (PubChem BioAssay)
Hits are enriched below; roughly 5.8% of the tested compounds scored in any of these assays.
RORgamma inh: inhibitors of mouse ROR gamma transcriptional activity. P51450. AID 2551. Drosophila S2 Gal4-RORgamma UAS-luciferase reporter, 20 h. Potency, µM (series often up to 53.6 µM), without a hit: top-dose activity change, negative = inhibition, usual class: inhibitors. 310,000 tested, 5.4% active; further: potency means the concentration at half of the fitted maximal effect; on the % scale 0 is the no-effect control and ±100 the full control effect; nearly all actives have a fitted effect of over 60% in size
Target sequence (P51450 whole entry, looked up, the tested form may be a part): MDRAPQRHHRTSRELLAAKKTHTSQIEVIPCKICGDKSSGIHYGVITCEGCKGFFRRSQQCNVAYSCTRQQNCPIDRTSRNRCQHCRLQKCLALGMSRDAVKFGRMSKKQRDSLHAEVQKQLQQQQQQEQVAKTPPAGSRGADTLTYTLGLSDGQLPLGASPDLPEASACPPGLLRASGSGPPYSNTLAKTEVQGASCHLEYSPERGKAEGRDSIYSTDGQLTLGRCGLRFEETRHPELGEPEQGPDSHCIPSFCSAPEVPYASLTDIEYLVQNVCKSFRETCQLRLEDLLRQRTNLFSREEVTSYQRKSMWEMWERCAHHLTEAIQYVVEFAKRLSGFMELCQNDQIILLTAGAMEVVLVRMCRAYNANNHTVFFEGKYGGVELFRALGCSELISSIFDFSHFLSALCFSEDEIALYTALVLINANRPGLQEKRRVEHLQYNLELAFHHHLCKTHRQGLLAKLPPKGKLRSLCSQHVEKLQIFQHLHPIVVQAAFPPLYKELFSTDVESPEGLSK
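In this cell-based reporter format, copper sulfate (700 uM final) drives Gal4–ROR gamma fusion expression from a metallothionein promoter in Drosophila Schneider cells; compounds preincubated 1 hr, reporter read after 20 hr at ambient temperature.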
TRPV1 ag: human TRPV1 agonism | 320,000 tested, 0.19% active | TRPV1-expressing cells, Fluo-8 calcium influx, agonist mode | activation, % at 8.33 µM; in the data active means activation above about 80%; inconclusive means between about 30% and that limit; further: 0% is about no effect
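Fluo-8 calcium influx in TRPV1-expressing cells, kinetic read (ex 480/em 520 nm). Compound added and read 3 min for agonist activity, followed by capsaicin at EC20 final and 2 min further read for enhancement.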
uPA surface inh: cell surface uPA generation inhibition | cell surface uPA generation assay, qHTS | Potency, µM (doses to about 38.3 µM), for the others: at the highest dose activity change, negative = inhibition, hits mostly inhibitors | 330,000 tested, 0.31% active; active means well fitted inhibition curve with a large enough effect; inconclusive means small, poorly fitted or top-dose-only effect; inactive means no such curve, though single readings can be large or run the other way; tested in mouse RAW 264.7 cells; further: potency means the concentration at half of the fitted maximal effect; on the % scale 0 is the no-effect control and ±100 the full control effect; nearly all actives have a fitted effect of over 55% in size
VP16 counter: inhibits Gal4-VP16 luciferase reporter, ROR gamma counter-screen; Drosophila S2 Gal4-VP16 UAS-luciferase, luminescence, 20 h; Potency, µM (series often up to 53.6 µM), for the others: top-dose activity, negative = inhibition, usual class: inhibitors; 310,000 tested, 3.5% active;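 further: Gal4-VP16 expression switched on by copper sulfate through the metallothionein promoter; potency means the concentration at half of the fitted maximal effect; on the % scale 0 is the no-effect control and ±100 the full control effect; nearly all actives have a fitted effect of over 50% in size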
TRPV1 potentiator: potentiators of human vanilloid receptor 1 (TRPV1); 320,000 tested, 0.02% active; potentiation, % at 8.33 µM; TRPV1-expressing cells, Fluo-8 calcium influx, capsaicin EC20 potentiation; AID 540277; in the data active means potentiation above about 80%; inconclusive means between about 30% and that limit; further: 0% is about no effect
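Cells expressing TRPV1 were dye-loaded with Fluo-8 and read kinetically: 10 s baseline, 3 min after compound (agonist portion), then 2 min after EC20 capsaicin (allosteric enhancer portion). Calcium-bound dye fluorescence at 480/520 nm.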
* = called active by the depositor; [ ] = dose if it differs, or a comment. Unless noted, the call rests on the fitted dose curve; in most records, active means well fitted curve in the direction sought with a large enough effect; inconclusive means small, poorly fitted or top-dose-only effect, or another doubt; inactive means no such curve, though single readings can be large; an effect the other way counts as inactive or inconclusive.

How did CCNC(=S)N/N=C(\C)c1ccc2c(c1)OCCO2 do in these assays?
RORgamma inh: 2.82µM*; TRPV1 ag: 1.8; uPA surface inh: -4.0%; VP16 counter: 7.08µM*; TRPV1 potentiator: -2.7

What do the screens show for `CCCCCCCc1c(C)nc(N2CCOCC2)[nH]c1=O`?
RORgamma inh: -8.1%; TRPV1 ag: 0.0; VP16 counter: 9.4%; TRPV1 potentiator: -0.9

What do the screens show for `Cc1nn2cc(-c3ccccc3)nc2s1`?
RORgamma inh: 11.2µM*; TRPV1 ag: 2.9; uPA surface inh: inconclusive; VP16 counter: inconclusive; TRPV1 potentiator: 2.3

How did Cc1ccc(NC(=O)C2CC(=O)N/C(=N/NC(=O)c3ccc(C)cc3)S2)cc1 (stereo unspecified) do in these assays?
RORgamma inh: 2.24µM*; TRPV1 ag: 1.2; uPA surface inh: -8.4%; VP16 counter: 10µM*; TRPV1 potentiator: 5.2

Results for CCOC(=O)c1ccc(NC(=O)CC2C(=O)OCCN2CC)cc1 (stereo unspecified) ?
RORgamma inh: inconclusive; TRPV1 ag: -4.3; uPA surface inh: 3.1%; VP16 counter: inconclusive; TRPV1 potentiator: -0.8

How did Cc1ccc(-n2c(C)nc3c(cnn3-c3ccc(F)cc3)c2=O)cc1C do in these assays?
RORgamma inh: inconclusive; TRPV1 ag: 10.2; uPA surface inh: -0.3%; VP16 counter: 6.31µM*; TRPV1 potentiator: -6.3

How did COc1ccc(C(=O)NC2CCCc3ccccc32)cc1Br (stereo unspecified) do in these assays?
RORgamma inh: 1.6%; TRPV1 ag: 17.6; uPA surface inh: -22.8%; VP16 counter: 3.3%; TRPV1 potentiator: inconclusive

Results for CCC1CCCCN1C(=S)NC(=O)c1cccc([N+](=O)[O-])c1 (stereo unspecified) ?
RORgamma inh: 0.282µM*; TRPV1 ag: -0.1; uPA surface inh: 3.4%; VP16 counter: -89.0%; TRPV1 potentiator: 25.1

How did CNC(=O)COC(=O)C1CCN(S(=O)(=O)c2ccc3c(c2)OCCO3)CC1 do in these assays?
TRPV1 ag: 0.4; uPA surface inh: -4.2%; TRPV1 potentiator: 9.2

What do the screens show for `c1ccc(C(c2ccccc2)N2CCCC3(CCNCC3)C2)cc1`?
RORgamma inh: -21.4%; VP16 counter: -1.6%

What do the screens show for `CCc1nnc(NC(=O)CSc2ncc(-c3ccccc3)[nH]2)s1`?
RORgamma inh: 6.31µM*; TRPV1 ag: -2.7; VP16 counter: inconclusive; TRPV1 potentiator: 20.0

What do the screens show for `O=C1NC(=S)N/C1=C\c1cccnc1`?
RORgamma inh: 2µM*; TRPV1 ag: 0.2; uPA surface inh: 8.9%; VP16 counter: inconclusive; TRPV1 potentiator: 10.6

How did COc1cccc(C2C(C)CCC3C(=O)N(C)C(C(C)C)C(=O)N32)c1 (stereo unspecified) do in these assays?
RORgamma inh: -15.0%[10 µM]; VP16 counter: -5.1%[10 µM]

Results for CCOc1ccc(-c2c(C(=O)N/N=C/c3ccc(C)o3)nnn2-c2nonc2N)cc1 ?
RORgamma inh: 5.62µM*; TRPV1 ag: 2.5; uPA surface inh: 1.8%; VP16 counter: 10µM*; TRPV1 potentiator: 6.5

Results for Fc1ccc(NCc2n[nH]c(=S)n2Cc2ccccc2)cc1 ?
RORgamma inh: 4.47µM*; TRPV1 ag: -2.1; uPA surface inh: 7.7%; VP16 counter: -18.8%; TRPV1 potentiator: -3.3

Results for O=C(N/N=C/c1ccccn1)c1cccs1 ?
RORgamma inh: 7.08µM*; TRPV1 ag: 7.6; uPA surface inh: inconclusive; VP16 counter: inconclusive; TRPV1 potentiator: 25.5

How did Cc1ccc(NC(=O)CC2SC(=NC3CCCCC3)NC2=O)cc1 (stereo unspecified) do in these assays?
RORgamma inh: 40.1%; TRPV1 ag: -0.7; uPA surface inh: -3.5%; VP16 counter: -14.7%; TRPV1 potentiator: 0.6

What do the screens show for `O=C(CN1C(=O)C2CC=CCC2C1=O)OCC(=O)c1ccc(Cl)c([N+](=O)[O-])c1` (stereo unspecified)?
RORgamma inh: -38.8%; TRPV1 ag: 1.8; uPA surface inh: -4.3%; VP16 counter: 35.5µM*; TRPV1 potentiator: -9.0

Results for OCCNC(=S)NCCc1ccccc1 ?
RORgamma inh: -10.2%; TRPV1 ag: -3.4; uPA surface inh: 1.3%; VP16 counter: 16.0%; TRPV1 potentiator: 0.6

How did CC(C)c1ccc(NC(=S)NC2CCN(Cc3ccccc3)CC2)cc1 do in these assays?
RORgamma inh: 15.8µM*; TRPV1 ag: -2.7; uPA surface inh: -6.5%; VP16 counter: inconclusive; TRPV1 potentiator: 0.2

Results for C/C(Cn1cnc([N+](=O)[O-])n1)=N\NC(=O)c1ccc(O)cc1O ?
RORgamma inh: 0.199µM*; TRPV1 ag: inconclusive; uPA surface inh: 0.9%; VP16 counter: inconclusive; TRPV1 potentiator: -13.2

What do the screens show for `O=C(Nc1cc(C(F)(F)F)ccc1Cl)C(Sc1nnc(-c2cccs2)o1)c1ccccc1` (stereo unspecified)?
RORgamma inh: 11.2µM*; TRPV1 ag: 7.0; uPA surface inh: -2.8%; VP16 counter: inconclusive; TRPV1 potentiator: 1.1

Results for COC(=O)c1ccc(NC(=O)NC2CCCCC2)cc1 ?
RORgamma inh: 8.7%; TRPV1 ag: inconclusive; uPA surface inh: -2.4%; VP16 counter: 5.7%; TRPV1 potentiator: -1.6

How did CCC(=O)c1ccc(OCC(=O)N2CCN(S(=O)(=O)c3ccc(Cl)s3)CC2)cc1 do in these assays?
TRPV1 ag: 9.0; uPA surface inh: -8.1%; TRPV1 potentiator: -3.3

What do the screens show for `C/C(=C\C(=O)c1ccc(C)cc1)Nc1ccc(N2CCOCC2)cc1`?
RORgamma inh: -2.5%; TRPV1 ag: -0.6; VP16 counter: 2.8%; TRPV1 potentiator: 7.9

Results for S=c1[nH]nc(C2CCCCC2)n1/N=C/c1ccccn1 ?
RORgamma inh: -13.0%; TRPV1 ag: 3.3; uPA surface inh: inconclusive; VP16 counter: -10.3%[10 µM]; TRPV1 potentiator: -16.6

How did CCCn1c(-c2ccc(F)cc2)nc2c(N3CCN(C)CC3)nc(C)nc21 do in these assays?
RORgamma inh: -31.7%; VP16 counter: 4.4%

Results for CCOc1cc(C(=O)N/N=C/c2ccoc2)cc(OCC)c1OCC ?
RORgamma inh: 0.0%; TRPV1 ag: 15.6; uPA surface inh: 7.3%; VP16 counter: 11.4%; TRPV1 potentiator: -8.4

What do the screens show for `O=C(/C=C/c1ccc(Cl)cc1)Nc1nccs1`?
RORgamma inh: 8.91µM*; TRPV1 ag: 26.5; uPA surface inh: inconclusive; VP16 counter: -5.2%; TRPV1 potentiator: -0.8

How did O=C(CSc1ncn[nH]1)Nc1ccc(S(=O)(=O)N2CCCC2)cc1 do in these assays?
RORgamma inh: inconclusive; TRPV1 ag: -0.4; uPA surface inh: 1.6%; VP16 counter: 8.9%; TRPV1 potentiator: 9.6

How did Nc1nc(-c2ccc(Cl)c(Cl)c2)c(-c2ccncc2)s1 do in these assays?
RORgamma inh: inconclusive; VP16 counter: 13.4%
